Rows were chosen to be rich in hits. Some 2.9% of all compounds tested hit in one or more screens of this group.
EBNA-1 inh: blocks EBNA-1 binding to DNA | EBNA-1 DNA binding, fluorescence polarization | inhibition, % at 14.8 µM | 300,000 compounds, 0.34% hits; in the data active = inhibition above about 28%
ZTA counter: counter-screen for EBNA-1 inhibitors: inhibitors of Epstein-Barr virus ZTA; P03206; ZTA-DNA binding, fluorescence polarization; inhibition, % at 11 µM; 320,000 compounds, 0.15% hits; in the data active = inhibition above about 33%
Target sequence (P03206 whole entry, looked up): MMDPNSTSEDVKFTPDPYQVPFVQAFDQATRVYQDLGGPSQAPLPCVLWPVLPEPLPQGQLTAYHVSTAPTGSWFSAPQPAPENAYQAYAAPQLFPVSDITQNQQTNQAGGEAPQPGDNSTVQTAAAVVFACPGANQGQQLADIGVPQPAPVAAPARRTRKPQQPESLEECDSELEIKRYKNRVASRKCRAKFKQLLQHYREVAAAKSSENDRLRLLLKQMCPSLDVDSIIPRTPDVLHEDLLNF
PAFAH1B3 FP inh: inhibitors of human PAFAH1B3; recombinant PAFAH1B3, FP-rhodamine probe, fluorescence polarization; Q15102; AID 492972; inhibition, % at 3.39 µM; 340,000 compounds, 0.28% hits;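 active = inhibition above the screen-wide average of all tested compounds plus 3 SD, cut at about 25% in these data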
Target sequence (Q15102 whole entry, looked up): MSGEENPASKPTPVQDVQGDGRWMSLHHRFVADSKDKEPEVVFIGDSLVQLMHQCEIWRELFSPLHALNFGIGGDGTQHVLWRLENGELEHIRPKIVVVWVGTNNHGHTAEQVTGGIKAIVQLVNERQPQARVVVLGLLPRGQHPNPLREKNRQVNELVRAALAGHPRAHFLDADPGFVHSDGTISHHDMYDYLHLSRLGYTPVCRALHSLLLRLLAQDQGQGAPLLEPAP
PAFAH1B2 inh: blocks human PAF acetylhydrolase 1b catalytic subunit 2. AID 492953. P68402. 340,000 compounds, 1.2% hits. inhibition, % at 3.39 µM. recombinant PAFAH1B2, FP-rhodamine activity probe, fluorescence polarization;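 active = inhibition above the mean of all tested compounds plus 3 SD, cut at about 24% in these data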
Target sequence (P68402 whole entry, looked up): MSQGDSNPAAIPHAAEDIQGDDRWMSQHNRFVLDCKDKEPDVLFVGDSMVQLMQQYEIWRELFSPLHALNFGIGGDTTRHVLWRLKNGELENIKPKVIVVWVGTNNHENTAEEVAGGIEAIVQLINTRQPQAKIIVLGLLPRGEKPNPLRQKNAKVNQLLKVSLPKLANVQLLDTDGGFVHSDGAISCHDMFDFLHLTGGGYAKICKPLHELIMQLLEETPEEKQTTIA
PAFAH2 inh: inhibitors of human PAFAH2; inhibition, % at 3.39 µM; 340,000 compounds, 0.99% hits; recombinant PAFAH2, FP-rhodamine activity probe, fluorescence polarization;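 active = inhibition above the mean over all tested compounds plus 3 SD, cut at about 30% in these data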;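 also: inhibitors block probe labeling of enzyme so polarization drops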
rCAG binder: binds r(CAG) RNA repeats; r(CAG) RNA repeat, TO-PRO-1 dye displacement fluorescence; inhibition, % at 3 µM; 370,000 compounds, 1.3% hits; AID 651821;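 active = inhibition above the plate cutoff, the mean of all test compounds on that plate plus 3 SD, cut at about 35% in these data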;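 also: higher means more dye released from RNA so lower well fluorescence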
rCAG binder conf: r(CAG) RNA repeat binding, confirmation. shares compounds with rCAG binder. TO-PRO-1 dye displacement fluorescence. inhibition, % at 3 µM. 4,300 compounds, 70% hits. AID 652065;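 active = inhibition above a per-plate cutoff, the mean inhibition of sample wells plus 3 SD, cut at about 35% in these data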;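 also: loss of TO-PRO-1 fluorescence as compound displaces dye from 1x1 AA loop RNA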
DNA CAG counter: counter-screen for rCAG RNA binders: DNA CAG dye complex inhibitors; shares compounds with rCAG binder; d(CAG) DNA oligo TO-PRO-1 dye displacement, fluorescence; inhibition, % at 3 µM; 4,300 compounds, 94% hits; AID 652068;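 active = inhibition above its plate's cutoff, the mean test-well inhibition plus 3 SD, cut at about 4.8% in these data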;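 also: hits displace the dye from DNA and so lower well fluorescence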
dCAG dye DR: counter-screen for rCAG binders: inhibitors of DNA CAG TO-PRO-1 complex; shares compounds with rCAG binder; DNA CAG/GTC duplex TO-PRO-1 dye displacement fluorescence; IC50, µM; 250 compounds, 20% hits; AID 686960; in the data active = IC50 below about 10 µM
Each line names hits and unclear results; the compound was inactive in the other large screens (follow-up assays come after a bar, where shown).

CC(C)CCNC(=O)c1cn(CC(C)C)c(=O)c2c1c1ccccc1n2C	none
Cc1ccc(S(=O)(=O)N2CCOCC2)cc1C(=O)Nc1ccc(C(N)=O)cc1	none
COc1ccc([C@H]2C(C(=O)O)=C[C@@H](CC3CCCC3)N2S(=O)(=O)c2ccc(C)cc2)cc1OC	rCAG binder 56.4 (no result: EBNA-1 inh, ZTA counter) | rCAG binder conf 52.2 | DNA CAG counter 16.8
Cc1ccc(CNC(=O)C2CC(c3ccc([N+](=O)[O-])cc3)=NO2)cc1 (stereo not drawn)	rCAG binder 44 | rCAG binder conf inactive | DNA CAG counter inactive
CCOc1cc(Br)cc(/C=C2\SC(=Nc3ccccc3)NC2=O)c1O	rCAG binder 67 | rCAG binder conf 83 | DNA CAG counter 47
Cc1ccc(-c2nc3c(Cl)cc(Cl)cc3c(=O)n2O)cc1	rCAG binder 57.8 | rCAG binder conf inactive | DNA CAG counter inactive
O=C(O)c1ccccc1C(=O)c1ccc(Sc2ccc(Cl)cc2)c([N+](=O)[O-])c1	rCAG binder 64 | rCAG binder conf 71 | DNA CAG counter 32
CCOC(=O)c1c(C)nc2c(c1-c1ccc(Cl)cc1)C(=O)CC(C)(C)C2	none
CC(C)NC(=O)C1(C)CN(S(C)(=O)=O)CC(=O)N1CC(F)(F)F (stereo not drawn)	none (no result: EBNA-1 inh, ZTA counter, PAFAH1B3 FP inh, PAFAH1B2 inh, PAFAH2 inh)
Cc1ccc([N+](=O)[O-])cc1N(CC(=O)Nc1ccc(S(=O)(=O)Nc2cccc(C(F)(F)F)c2)cc1)S(C)(=O)=O	rCAG binder 58 | rCAG binder conf 56 | DNA CAG counter 18
CCNC1=C(Cl)C(=O)c2ccccc2C1=O	none
COC(=O)[C@@H](Cc1ccc(O)cc1)NC(=O)[C@H]1CCC(=O)N1C(=O)OCc1ccccc1	none
Fc1ccc2[nH]c3c(c2c1)CN(C(=S)NCc1ccccc1)CC3	none
CC(C)(C)c1ccc(C(=O)N/C(=C\c2cccc([N+](=O)[O-])c2)C(=O)Nc2cccc(C(=O)O)c2)cc1	rCAG binder 84 | rCAG binder conf 75 | DNA CAG counter 44
Nc1ccc(S(=O)(=O)Nc2nc(-c3ccccc3)cc(-c3ccccc3O)n2)cc1	rCAG binder 58 (no result: EBNA-1 inh, ZTA counter, PAFAH1B3 FP inh, PAFAH1B2 inh, PAFAH2 inh) | rCAG binder conf 54 | DNA CAG counter 18
NN=C1c2ccccc2C(=O)C1C(=O)C(c1ccccc1)c1ccccc1 (stereo not drawn)	rCAG binder 44.6 (no result: EBNA-1 inh, ZTA counter) | rCAG binder conf 44.0 | DNA CAG counter 27.8
Cc1ccc(SCC(=O)N2CCOCC2)cc1	rCAG binder 40 | rCAG binder conf inactive | DNA CAG counter inactive
O=C(CCN1C(=O)S/C(=C/c2ccccc2)C1=O)Nc1ccc(C(=O)O)c(O)c1	rCAG binder 63 | rCAG binder conf 41 | DNA CAG counter 15
COc1ccc(-n2cnnc2SCc2ncc(-c3ccccc3)o2)cc1	none
Cc1ccc(CSc2nc3c(c(SCC(=O)O)n2)CCCC3)cc1	rCAG binder 35.5 | rCAG binder conf inactive | DNA CAG counter 5.7
COCCN1C(=O)C2=C(C1=O)C1N(C)c3ccccc3[C@@]13C[C@@H](CO)N(C(C)=O)C3=N2 (stereo partly drawn)	none (no result: EBNA-1 inh, ZTA counter, PAFAH1B3 FP inh, PAFAH1B2 inh, PAFAH2 inh)
Cc1ccc(-c2cc(Cc3ccccc3)c(=O)[nH]n2)cc1	none (no result: PAFAH1B3 FP inh, PAFAH1B2 inh, PAFAH2 inh)
Cc1ccc([C@H]2C(C(=O)O)=C[C@@H](CC3CCCC3)N2S(=O)(=O)c2ccc(C)cc2)cc1	rCAG binder 67.9 (no result: EBNA-1 inh, ZTA counter) | rCAG binder conf 73.1 | DNA CAG counter 27.3 | dCAG dye DR inactive
O=C(N[C@@H](Cc1ccccc1)c1nc2ccccc2[nH]1)c1ccc([N+](=O)[O-])cc1	none (no result: EBNA-1 inh, ZTA counter, PAFAH1B3 FP inh, PAFAH1B2 inh, PAFAH2 inh)
CCCCN1C(=O)N2CCc3ccccc3C2CS1(=O)=O (stereo not drawn)	none (no result: EBNA-1 inh, ZTA counter, PAFAH1B3 FP inh, PAFAH1B2 inh, PAFAH2 inh)
Cc1ccccc1CN1[C@@H](CC(C)C)COc2cc(Br)ccc2S1(=O)=O	none (no result: EBNA-1 inh, ZTA counter, PAFAH1B3 FP inh, PAFAH1B2 inh, PAFAH2 inh)
CCOC(=O)c1c(NC(=O)c2ccc(C)cc2)sc2c1CC(C)(C)OC2	none
COc1cccc(OC)c1NC(=O)CN1CCN(C)CC1	none
CCOC(=O)c1ccc2c(c1)C1C=CCC1C(C(=O)OCC)N2 (stereo not drawn)	rCAG binder 47.4 | rCAG binder conf 35.4 | DNA CAG counter 16.8
O=[N+]([O-])c1ccc(Cl)c(/C=N/n2c(-c3cccnc3)n[nH]c2=S)c1	none (no result: PAFAH1B3 FP inh, PAFAH1B2 inh, PAFAH2 inh, rCAG binder)
CC1(C(=O)NS(=O)(=O)c2ccc(Cl)cc2)CCN1C(=O)Cc1ccc(-c2ccccc2)cc1 (stereo not drawn)	rCAG binder 66 (no result: EBNA-1 inh, ZTA counter, PAFAH1B3 FP inh, PAFAH1B2 inh, PAFAH2 inh) | rCAG binder conf 64 | DNA CAG counter 23
Cn1c(SCC2CCCCC2)nnc1-c1ccco1	none (no result: EBNA-1 inh, ZTA counter, PAFAH1B3 FP inh, PAFAH1B2 inh, PAFAH2 inh)
Cc1cccc(C(=O)NNC(=O)c2cc3cc4ccccc4nc3s2)c1	none
O=C(Nc1ccc2c(c1)OCCO2)C(c1ccccc1)n1c(=O)c(-c2cc3ccccc3[nH]2)nc2ccccc21 (stereo not drawn)	none (no result: EBNA-1 inh, ZTA counter, PAFAH1B3 FP inh, PAFAH1B2 inh, PAFAH2 inh)
CCOc1ccc(-n2c(SCC(=O)Nc3cc(C)c(NC(=O)c4ccccc4)cc3OC)nnc2-c2ccncc2)cc1	none (no result: EBNA-1 inh, ZTA counter, PAFAH1B3 FP inh, PAFAH1B2 inh, PAFAH2 inh)
NC1=NC(=O)/C(=C\c2ccc(-c3ccc(Cl)cc3)o2)S1	rCAG binder 47.8 | rCAG binder conf inactive | DNA CAG counter 8.6
Cc1cc(C)cc(CC(=O)N2CCC2(C)C(=O)NS(=O)(=O)c2ccc(Br)cc2)c1 (stereo not drawn)	none (no result: EBNA-1 inh, ZTA counter, PAFAH1B3 FP inh, PAFAH1B2 inh, PAFAH2 inh)
COc1cc(/C=C2\SC(=S)N(CC(=O)O)C2=O)ccc1OS(=O)(=O)c1ccc(C)cc1	PAFAH1B2 inh 35, rCAG binder 81 | rCAG binder conf 86 | DNA CAG counter 56
Cc1ccc(C(=O)N2CCCC(C(=O)c3ccc(Oc4ccccc4)cc3)C2)cn1 (stereo not drawn)	none
N#CCc1nc(C(c2ccccc2)c2ccccc2)no1	rCAG binder 40 | rCAG binder conf inactive | DNA CAG counter 8.0
COc1cc(C=C2C(=O)C=CC2=O)ccc1O	rCAG binder 73 (no result: EBNA-1 inh, ZTA counter, PAFAH1B3 FP inh, PAFAH1B2 inh, PAFAH2 inh) | rCAG binder conf inactive | DNA CAG counter 5.4
Cc1ccc(Cc2cnc(N3C(=N)SC(c4ccccc4)C3=O)s2)cc1 (stereo not drawn)	PAFAH1B2 inh 39.5, rCAG binder 64.3 | rCAG binder conf 68.9 | DNA CAG counter 23.2
O=C(COC(=O)CCCOc1ccc(Cl)cc1Cl)Nc1cccc(Cl)c1	none
CCOC(=O)c1ccc(N2NC(=O)/C(=C/c3ccc(OC(=O)c4ccco4)c(OC)c3)C2=O)cc1	rCAG binder 84 (no result: PAFAH1B3 FP inh, PAFAH1B2 inh, PAFAH2 inh) | rCAG binder conf 90 | DNA CAG counter 66
O=C(Nc1ncc(Cc2ccccc2)s1)C1=NCCN1	none
COc1ccc(C)cc1Nc1nc(-c2c[nH]c3ccccc23)cs1	rCAG binder 37 | rCAG binder conf inactive | DNA CAG counter 12
